# HP1b binding inh – HTS for Inhibitors of HP1-beta Chromodomain Interactions with Methylated Histone Tails | Chromobox protein homolog 1 (Homo sapiens), P83916 | AlphaScreen HP1-beta / biotin-H3K9me3 peptide binding | Potency, µM (top dose mostly 114 µM), for inactives: at the highest dose activity change, negative = inhibition, actives largely listed as inhibitors | 390,000 compounds, 0.56% hits; note: nearly all actives have a fitted effect of over 70% in size
#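 Compound inhibition of the preformed complex between 50 nM HP1-beta and 50 nM biotinylated H3K9me3 peptide was read by AlphaScreen. Buffer was PBS pH 7.4 with 0.01% Tween-20. Incubations ran 30 min at room temperature, with 10 ug/mL donor/acceptor beads.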
# GLS inh – qHTS for Inhibitors of Glutaminase (GLS); Glutaminase kidney isoform, mitochondrial (Homo sapiens), O94925; GLS enzymatic activity, qHTS titration; 410,000 compounds, 0.21% hits; Potency, µM (doses to about 45.5 µM), for inactives: at the top dose activity change, negative = inhibition, actives largely listed as inhibitors; AID 624170, 2012; note: % is set by controls: 0 for no effect and ±100 for the full control effect
# Target sequence (O94925 whole entry, looked up, canonical isoform): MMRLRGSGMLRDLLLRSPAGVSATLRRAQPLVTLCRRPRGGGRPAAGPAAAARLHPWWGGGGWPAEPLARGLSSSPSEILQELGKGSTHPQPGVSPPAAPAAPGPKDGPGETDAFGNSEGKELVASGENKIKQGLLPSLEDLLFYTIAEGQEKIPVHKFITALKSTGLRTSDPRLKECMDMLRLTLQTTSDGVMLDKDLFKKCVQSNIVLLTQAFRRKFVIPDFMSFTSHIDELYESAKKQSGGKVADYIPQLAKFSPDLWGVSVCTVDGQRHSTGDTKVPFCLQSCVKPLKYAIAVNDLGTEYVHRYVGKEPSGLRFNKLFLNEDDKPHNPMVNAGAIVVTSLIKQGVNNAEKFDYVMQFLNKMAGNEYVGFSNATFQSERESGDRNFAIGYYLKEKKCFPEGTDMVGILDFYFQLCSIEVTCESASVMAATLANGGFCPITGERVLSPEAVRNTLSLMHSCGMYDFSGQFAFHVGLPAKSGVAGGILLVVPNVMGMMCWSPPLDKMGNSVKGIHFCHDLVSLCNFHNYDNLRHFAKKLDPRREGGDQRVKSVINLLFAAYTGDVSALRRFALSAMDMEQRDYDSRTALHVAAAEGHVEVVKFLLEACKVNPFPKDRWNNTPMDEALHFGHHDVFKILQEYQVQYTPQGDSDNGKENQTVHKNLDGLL
#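 Compounds were pin-transferred onto hKGA, after which L-glutamine (1 mM solution) and a detection mix of glutamate oxidase, HRP and Amplex Red were added. Initial and 30 min RT fluorescence reads were collected.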
# JMJD2A Tudor – qHTS Assay for Inhibitors of JMJD2A-Tudor Domain. AlphaScreen JMJD2A-Tudor / H3K4me3 peptide binding. Potency, µM (top dose mostly 114 µM), inactives show at the highest dose activity change, negative = inhibition, most hits filed as inhibitors. 390,000 compounds, 4.4% hits; note: % is set by controls: 0 for no effect and ±100 for the full control effect; nearly all actives have a fitted effect of over 50% in size
# G9a inh – qHTS Assay for Inhibitors of Histone Lysine Methyltransferase G9a; Histone-lysine N-methyltransferase EHMT2 (Homo sapiens), Q96KQ7; G9a H3K9 monomethylation, AlphaScreen, 2 h; Potency, µM (doses to about 102 µM), for the others: top-dose activity, negative = inhibition, usual class: inhibitors; 350,000 compounds, 8.8% hits; note: % is set by controls: 0 for no effect and ±100 for the full control effect; nearly all actives have a fitted effect of over 75% in size
#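 Step 1: enzyme (final 20 nM) with compound, 15 min RT. Step 2: substrate peptide 500 nM and SAM 20 uM, 2 h RT. Step 3: anti-H3K9me1 antibody and AlphaScreen beads, 10 min, then plate read.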
# BAZ2B block – qHTS Assay for Inhibitors of BAZ2B; Bromodomain adjacent to zinc finger domain protein 2B (Homo sapiens), Q9UIF8; Potency, µM (top dose mostly 114 µM), for the others: at the top dose activity change, negative = inhibition, usual class: inhibitors; 360,000 compounds, 4.4% hits; AID 504333, 2011; AlphaScreen BAZ2B-H3K14Ac peptide displacement; note: % is set by controls: 0 for no effect and ±100 for the full control effect; nearly all actives have a fitted effect of over 60% in size
#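 Protein-peptide AlphaScreen: BAZ2B 50 nM, b-H3K14Ac 50 nM, 1x PBS pH 7.4 + 0.01% Tween-20. Preincubation 30 min RT; cpd 30 min RT (top 110 uM); beads 20 min RT, light-protected.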
# * = called active by the depositor; ? = inconclusive; . = not tested or not shown; ! = a repeat was not active; [ ] = another dose, or the depositor's remark. Compounds with a hit are over-represented: about 10% of the library has one in this group of screens. Calls come from the whole dose curve; as a rule, active = well fitted curve in the direction sought with a large enough effect; inconclusive = small, poorly fitted or top-dose-only effect, or another doubt; inactive = no such curve, though single readings can be large; an effect the other way counts as inactive or inconclusive. Potency is the fitted concentration of half-maximal effect.
SMILES,HP1b binding inh,GLS inh,JMJD2A Tudor,G9a inh,BAZ2B block
CC(C)CN(CC(C)C)c1ccc(C=C2C(=O)NC(=S)NC2=O)cc1[N+](=O)[O-],-83.9%,-15.9%,35.5µM*,?,35.5µM*
NCC(CP(=O)(O)O)c1ccc(Cl)cc1 (centres undefined),.,.,.,3.8%[59 µM],.
Clc1cccc(CN2CCCCC2c2cccnc2)c1 (centres undefined),49.5%,-2.9%,-13.5%,56.2µM*,?
CN(CCc1ccccn1)Cc1ccc(Cl)cc1,?,5.8%,6.31µM*,10µM*,44.7µM*
CCCCC/C=C\C/C=C\C/C=C\C/C=C\CCCC(=O)NCCc1ccc(O)c(O)c1,.,.,.,11.2µM*,.
N=Cc1c(O)n(-c2ccc(C34CC5CC(CC(C5)C3)C4)cc2)c(=O)[nH]c1=O,7.1%,0.5%,-33.8%,?,-25.4%
OCCNc1c2c(nc3ccccc13)CCCC2,54.6%,-3.2%,17.1%,-9.8%,0.0%
O=C(O)CCCC[C@@H]1SC[C@@H]2NC(=O)N[C@@H]21,-72.2%,-2.6%,?,.,.
c1cncc(C2Nc3cccc4cccc(c34)N2)c1,?,20.2%,?,11.2µM*!,?
Cn1c(=O)oc2cc(NC(=O)CCl)ccc21,54.2%,8.9%,-15.1%,-5.9%[12.7 µM],1.5%
CCCCC[C@@H](/C=C/C=C\C/C=C\C/C=C\CCCC(=O)O)OO,.,.,.,27.3%[59 µM],.
CCC1OC(=O)CC(O)C(C)[C@@H](O[C@@H]2OC(C)[C@H](O[C@@H]3C[C@@](C)(O)C(O)C(C)O3)C(N(C)C)C2O)[C@H](CC=O)CC(C)C(=O)/C=C/C(C)=C/[C@@H]1COC1OC(C)C(O)C(OC)[C@@H]1OC (some centres undefined),.,-0.9%,.,-38.0%[2.33 µM],.
CCN1CCN(c2ccc([N+](=O)[O-])cc2C=C2C(=O)NC(=O)NC2=O)CC1,?,2.2%,-10.6%,?,0.9%
CNc1ccc2nc3ccccc3[n+](C)c2c1,?,-22.2%,-33.3%,-33.3%[2.33 µM],35.5µM*
Cc1ccc(S(=O)(=O)N(CC(=O)NCCSc2ccc(Cl)cc2)c2ccccc2C)cc1,51.9%,-8.8%,2.2%,14.2%[59 µM],-17.4%
O=C(O)c1ccc[nH]c1=S,38.4%,?,0.891µM*,3.55µM*,39.8µM*
c1ccc2nc3ccccc3nc2c1,41.5%,6.7%,-23.1%,44.7µM*,-2.7%
COc1ccc(CCNCc2ccccc2)cc1,?,-0.6%,7.08µM*,5.1%[2.33 µM],25.1µM*
CCCCn1c(C)c(C(=O)O)c2cc(OC)ccc21,13.0%,1.0%,-15.7%,-7.5%[59 µM],-8.7%
COc1cc(/C=C/[N+](=O)[O-])ccc1OC(=O)c1cccnc1,15.9%,57.4%,-22.6%,3.55µM*,-31.9%
COc1cc(O)c(C(=O)O)c(-c2cc(O)c(O)cc2C)c1,?,?,12.6µM*,0.355µM*,56.2µM*
CN1CCC(O)(c2ccc(F)cc2)C(C(=O)c2ccc(F)cc2)C1 (centres undefined),.,8.9%,.,?,.
CN(C)c1ccc(C=C2C(=O)NC(=O)NC2=O)cc1,1.0%[57 µM],0.8%,-1.4%,.,.
CN1CCCC2(CCN(C(=O)Oc3ccccc3)CC2)C1,.,.,.,8.9%[12.7 µM],.
O=C(Cc1ccccc1)N1CCN(CC2CC3C=CC2C3)CC1 (centres undefined),50.1µM*,0.4%,4.47µM*,?,31.6µM*
SMILES,HP1b binding inh,GLS inh,JMJD2A Tudor,G9a inh,BAZ2B block
COc1cccc(C(=O)C2CCCN(Cc3ccccn3)C2)c1 (centres undefined),6.7%,12.1%,-19.2%,.,-10.2%
CCc1ccc(CN2CCN(Cc3cc(Br)ccc3O)CC2)cc1,25.1µM*,20.7%,22.4µM*,25.1µM*,44.7µM*
COc1ccc(CCNCc2ccncc2)cc1,?,-2.2%,1.26µM*,?,56.2µM*
CCOC(=O)/C=C(C)/C=C/CC(C)CCCC(C)C (centres undefined),.,0.7%,.,2.2%[12.7 µM],.
COc1ccc(CCNCc2ccc(OC)c(OC)c2OC)cc1,?,-12.3%,3.16µM*,14.1µM*,79.4µM*
NCC(CC(=O)O)c1ccc(Cl)s1 (centres undefined),.,.,.,37.0%[59 µM],.
O=C(N/N=C/c1c(O)n(-c2ccccc2)c(=O)[nH]c1=O)c1ccncc1,46.4%,-15.3%,?,-2.0%[59 µM],?
CC(=O)Nc1ccc(C=C2C(=O)NC(=O)NC2=O)cc1,40.1%,0.7%,-9.0%,.,.
COc1ccc2[nH]c(C)c(CCNCc3cn(C)c4ccccc34)c2c1,-60.4%,21.9%,3.16µM*,7.08µM*,17.8µM*
CCC(CO)NC(=O)C1C=C2c3cccc4[nH]cc(c34)CC2N(C)C1 (centres undefined),39.0%,25.8%,-24.1%,?,-6.4%
CC(C)(C)N1C(=O)NC(=O)/C(=C\c2ccc3c(c2)CCN3CCCCl)C1=O,?,0.0%,39.8µM*,39.8µM*,?
COc1cccc(CCNCc2ccc(SC)cc2)c1,?,-13.2%,25.1µM*,3.16µM*,50.1µM*
COC(=O)C1=C(C(=O)OC)SC2(S1)C(C(=O)OC)=C(C(=O)OC)Sc1c2ssc1=O,15.8µM*,-20.9%,39.8µM*,.,.
CN1CCC(n2nccc2N)CC1,23.3%,15.8%,2.0%,-0.5%[12.7 µM],-9.1%
C[C@H]1[C@@H]2Cc3ccc(O)cc3[C@]1(C)CCN2C,.,53.7%[231 µM],.,.,.
CCN1C(=O)N(CC)C(=O)C2(Cc3ccccc3N3CCN(c4ccccc4)CC32)C1=O (centres undefined),42.0%,11.6%,-22.3%,2µM*,?
N#Cc1c(/N=C/c2c(O)n(Cc3ccco3)c(=O)[nH]c2=O)sc2c1CCCC2,-23.3%,-0.9%,79.4µM*,-16.3%[0.0925 µM],?
CC(C)C[C@H]1C(=O)N2CCC[C@H]2[C@]2(O)O[C@](NC(=O)[C@@H]3C=C4c5cccc6[nH]c(Br)c(c56)C[C@H]4N(C)C3)(C(C)C)C(=O)N12,.,.,.,23.8µM*,.
CCON=O,.,5.1%,.,8.0%[12.7 µM],.
CC(=O)OC1CCC2(C)C(CCC3C4CC(N5CC5)C(C(C)=O)C4(C)CC(=O)C32)C1 (centres undefined),13.5%,13.4%,-24.3%,.,.
CC(=O)Oc1ccc(Cl)c2cccnc12,.,.,.,-7.8%[2.33 µM],.
CC(=O)O[C@H]1C[C@@H]2OC3C=C(C)CCC3(C)[C@@]1(C)[C@@]21CO1 (some centres undefined),20.5%,18.4%,-1.4%,.,.
CCCN1CCCC2Cc3nc(N)ncc3CC21 (centres undefined),.,15.0%,.,-7.3%[59 µM],.

# Screens from PubChem BioAssay.
